Measurements published in PubChem BioAssay.
Active and inactive are the calls of the source.

Columns and labels:
[1] = optical density shifts of acrAB sulA E. coli – strain DRC41, OD650, 48 h, E. coli filamentation inducer project, primary screen (AID 1152); details: higher = more signal, called active from +8 up or from −8 down;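 further: E. coli MC1000 strain DRC41 lacking acrAB efflux pump and sulA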
[2] = probe aLefty1 binding on compound microarray – biochemical, small-molecule microarray, 635/667 nm fluorescence, primary screen (AID 1153); details: higher = more signal;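 further: score merges spot fluorescence with signal-to-noise ratio from the scanned slide images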
[3] = plasmodial surface anion channel blockers, osmotic lysis – cell-based, P. falciparum Indochina, OD700, 1 h, primary screen (AID 1154); details: P. falciparum Indochina infected RBC osmotic lysis, higher = more signal, called active from +8 up or from −8 down
[4] = plasmodial surface anion channel blockers, osmotic lysis – cell-based, P. falciparum Indochina, OD700, 2 h, primary screen (AID 1155);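 further: lysis reports solute entry through the parasite surface anion channel PSAC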; details: P. falciparum Indochina infected erythrocytes, higher = more signal, called active from +8 up or from −8 down
[5] = changes in parasitized red cell lysis, either direction – P. falciparum Indochina, OD700, 3 h, PSAC antagonist project, primary screen (AID 1156); details: P. falciparum-infected erythrocytes, osmotic lysis, higher = more signal, called active from +8 up or from −8 down
[6] = plasmodial surface anion channel blockers, osmotic lysis – cell-based, P. falciparum Indochina, OD700, 18 h, primary screen (AID 1157); details: P. falciparum Indochina infected erythrocytes, osmotic lysis OD700, 18 h; higher = more signal, called active from +8 up or from −8 down
[7] = S6 kinase pathway phospho-S6 level changes – cell-based, A549, cytoblot, luminescence, serum-stimulated, primary screen (AID 1158); details: 5 h, higher = more signal;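 further: serum-stimulated A549 lung adenocarcinoma cells; signal is phosphorylated S6 detected by cytoblot immunostaining with HRP secondary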
[8] = molecular target: NADPH oxidase 2 (Homo sapiens) (UniProt P04839); assay: compounds shifting NOX2 Amplex Red fluorescence – cell-based, HEK293-NOX2, PMA-stimulated, NOX inhibitor project, primary screen (AID 1159); details: 45 min, higher = more signal, called active from +8 up or from −8 down; further: test concentration not given here
[9] = molecular target: NADPH oxidase 4 (Homo sapiens) (UniProt Q9NPH5); assay: compounds shifting NOX4 Amplex Red fluorescence – cell-based, HEK293-NOX4, tetracycline-induced, NOX inhibitor project, primary screen (AID 1160); details: HEK293-NOX4, Amplex Red H2O2 fluorescence, 45 min; higher = more signal, called active from +8 up or from −8 down
[10] = molecular target: NADPH oxidase 5 (Homo sapiens) (UniProt Q96PH1); assay: compounds shifting NOX5 Amplex Red fluorescence – cell-based, HEK293-NOX5, NOX inhibitor project, primary screen (AID 1161); details: HEK293-NOX5, ionomycin, 45 min, higher = more signal
[11] = compound effects on lung adenocarcinoma cell viability – A549, calcein-AM fluorescence, 48 h, basal, profiling panel (AID 1162); details: higher = more signal; further: test concentration not given here
[12] = compound effects on differentiated 3T3-L1 adipocyte viability – cell-based, 3T3-L1 adipocytes, calcein-AM fluorescence, 48 h, basal, profiling panel (AID 1163); details: 3T3-L1 adipocytes viability, higher = more signal; further: test concentration not given here
[13] = compound effects on hepatocellular carcinoma cell viability – HepG2, calcein-AM fluorescence, 48 h, basal, profiling panel (AID 1164); details: higher = more signal; further: test concentration not given here
[14] = compound effects on multiple myeloma cell viability – MM1S, calcein-AM fluorescence, 48 h, basal, profiling panel (AID 1165); details: higher = more signal;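 further: viability of MM1S multiple myeloma cells under basal unstimulated conditions; test concentration not given here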
[15] = calcein-AM signal in unstimulated myeloma cells – cell-based, calcein-AM fluorescence, 48 h, PK04 Diversity Set, profiling panel (AID 1166); details: RPMI8226 myeloma viability, higher = more signal;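 further: cells grown under basal conditions without added stimulus; test concentration not given here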
[16] = JC-1 mitochondrial signal, unstimulated HepG2 cells – cell-based, JC-1 fluorescence, 24 h, 100 nL compound, profiling panel (AID 1167); details: HepG2 mitochondrial potential, higher = more signal; further: test concentration not given here
[17] = JC-1 mitochondrial signal, unstimulated adipocytes – cell-based, JC-1 fluorescence, 3T3-L1 adipocytes, 24 h, 100 nL compound, profiling panel (AID 1168); details: JC-1 mitochondrial fluorescence, higher = more signal, called active from +8 up or from −8 down; further: test concentration not given here
[18] = JC-1 mitochondrial signal, unstimulated myeloma cells – cell-based, JC-1 fluorescence, RPMI8226, 24 h, 100 nL compound, profiling panel (AID 1169); details: JC-1 mitochondrial potential fluorescence, higher = more signal; further: test concentration not given here
[19] = JC-1 mitochondrial signal, unstimulated MM1S myeloma – cell-based, JC-1 fluorescence, 24 h, 100 nL compound, profiling panel (AID 1170); details: MM1S mitochondrial potential, higher = more signal; further: test concentration not given here
[20] = resazurin metabolic signal in A549 cells – cell-based, resazurin fluorescence, 24 h, PK04 Diversity Set, profiling panel (AID 1171); details: A549 viability, higher = more signal, called active from +8 up or from −8 down; further: test concentration not given here

Chain of NADPH oxidase 5 (Homo sapiens) (Q96PH1 whole entry, looked up): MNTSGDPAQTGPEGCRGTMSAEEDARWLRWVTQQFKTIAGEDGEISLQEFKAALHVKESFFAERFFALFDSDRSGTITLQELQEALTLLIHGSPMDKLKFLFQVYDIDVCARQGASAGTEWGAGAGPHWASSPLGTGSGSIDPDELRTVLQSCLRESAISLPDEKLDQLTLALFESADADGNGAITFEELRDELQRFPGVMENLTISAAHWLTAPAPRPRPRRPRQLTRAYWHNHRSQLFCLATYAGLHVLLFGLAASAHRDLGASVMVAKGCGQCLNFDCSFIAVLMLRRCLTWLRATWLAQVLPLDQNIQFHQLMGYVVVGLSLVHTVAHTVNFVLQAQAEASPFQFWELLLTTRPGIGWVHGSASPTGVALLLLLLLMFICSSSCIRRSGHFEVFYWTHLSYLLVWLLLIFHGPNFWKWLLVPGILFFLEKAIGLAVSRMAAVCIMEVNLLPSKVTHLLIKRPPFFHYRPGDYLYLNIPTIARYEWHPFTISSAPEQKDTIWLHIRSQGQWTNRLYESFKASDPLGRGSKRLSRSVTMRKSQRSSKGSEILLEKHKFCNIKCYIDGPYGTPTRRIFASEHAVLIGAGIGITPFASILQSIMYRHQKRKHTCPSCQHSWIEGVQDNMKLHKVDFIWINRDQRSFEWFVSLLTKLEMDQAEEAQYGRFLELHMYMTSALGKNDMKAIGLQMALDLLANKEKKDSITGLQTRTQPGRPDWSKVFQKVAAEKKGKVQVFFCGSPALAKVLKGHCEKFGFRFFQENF
Chain of NADPH oxidase 2 (Homo sapiens) (P04839 whole entry, looked up): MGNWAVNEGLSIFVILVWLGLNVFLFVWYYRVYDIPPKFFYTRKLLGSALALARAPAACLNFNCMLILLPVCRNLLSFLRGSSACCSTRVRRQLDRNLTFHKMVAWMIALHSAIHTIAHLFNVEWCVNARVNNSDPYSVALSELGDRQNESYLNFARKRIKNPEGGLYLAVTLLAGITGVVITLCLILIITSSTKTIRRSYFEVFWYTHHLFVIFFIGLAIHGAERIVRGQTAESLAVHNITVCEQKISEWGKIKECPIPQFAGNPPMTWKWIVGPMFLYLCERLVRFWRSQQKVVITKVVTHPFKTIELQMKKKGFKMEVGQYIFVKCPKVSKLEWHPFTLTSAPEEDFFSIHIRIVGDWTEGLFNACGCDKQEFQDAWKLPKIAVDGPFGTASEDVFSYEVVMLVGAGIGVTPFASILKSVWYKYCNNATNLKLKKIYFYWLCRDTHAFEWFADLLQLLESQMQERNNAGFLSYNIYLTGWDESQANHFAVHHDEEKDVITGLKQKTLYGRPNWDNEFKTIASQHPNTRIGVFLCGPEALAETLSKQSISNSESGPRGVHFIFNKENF
Chain of NADPH oxidase 4 (Homo sapiens) (Q9NPH5 whole entry, looked up): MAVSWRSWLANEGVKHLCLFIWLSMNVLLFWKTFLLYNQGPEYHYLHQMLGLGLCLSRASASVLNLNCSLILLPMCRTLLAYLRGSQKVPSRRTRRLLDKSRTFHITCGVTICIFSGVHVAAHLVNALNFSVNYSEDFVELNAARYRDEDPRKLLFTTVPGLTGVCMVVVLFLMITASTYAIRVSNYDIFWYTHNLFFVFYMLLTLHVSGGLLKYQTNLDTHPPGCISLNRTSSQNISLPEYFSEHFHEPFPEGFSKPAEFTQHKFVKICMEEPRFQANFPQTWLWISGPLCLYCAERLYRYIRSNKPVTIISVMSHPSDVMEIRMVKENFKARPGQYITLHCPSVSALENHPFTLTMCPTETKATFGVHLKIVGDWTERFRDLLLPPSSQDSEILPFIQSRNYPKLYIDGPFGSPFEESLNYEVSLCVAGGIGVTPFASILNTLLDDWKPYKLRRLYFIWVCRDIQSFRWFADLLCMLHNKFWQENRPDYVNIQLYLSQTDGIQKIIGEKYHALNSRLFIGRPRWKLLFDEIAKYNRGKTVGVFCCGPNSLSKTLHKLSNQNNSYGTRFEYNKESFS

SMILES | z-score [1] | composite z-score [2] | z-score [3] | z-score [4] | z-score [5] | z-score [6] | z-score [7] | z-score [8] | z-score [9] | z-score [10] | z-score [11] | z-score [12] | z-score [13] | z-score [14] | z-score [15] | z-score [16] | z-score [17] | z-score [18] | z-score [19] | z-score [20]
CCOC(=O)C[C@H]1[C@H](OC(=O)Cc2ccc3c(c2)OCO3)[C@@H](NC(=O)c2ccc3ccccc3c2)c2cc(OCCCO)ccc2N1C(=O)Cc1ccc(OC)cc1 | 2.54 (inactive) | -0.0626 | 18 (active) | 2.41 (inactive) | -1.47 (inactive) | -0.15 (inactive) | 2.6 | -0.629 (inactive) | 0.799 (inactive) | 1.08 | 1.55 | 1.08 | 1.56 | 0.956 | 0.41 | 1.66 | -0.14 (inactive) | -0.384 | -1.1 | -0.654 (inactive)
CC(C)[C@H]1NC(=O)[C@@]23C(=O)N[C@@H](Cc4ccccc4)C2[C@H](C)[C@@]2(C)O[C@H]2C3/C=C/C/C=C\CNC(=O)[C@H](C)NC1=O (stereo not given in full) | -0.629 (inactive) | -0.381 | 3.36 (inactive) | 0.538 (inactive) | 0.386 (inactive) | 0.01 (inactive) | -0.221 | 0.813 (inactive) | -0.833 (inactive) | 0.137 | 0.011 | 0.657 | -0.614 | 0.434 | -0.938 | -0.458 | -0.0933 (inactive) | 0.279 | 0.498 | 0.0653 (inactive)
C=CCC(OC(C)=O)[C@@H]1[C@@H](N(Cc2ccc(-c3cccc(C(F)(F)F)c3)o2)C(=O)Cc2ccc(F)cc2)c2cc(OCCCO)ccc2N1C(=O)c1ccc(-c2ccccc2)cc1 (stereo not given in full) | -1.01 (inactive) | -0.0489 | 1.23 (inactive) | -0.401 (inactive) | -0.642 (inactive) | -0.255 (inactive) | -0.0924 | -0.0336 (inactive) | 1.1 (inactive) | 1.29 | 0.468 | 0.145 | 0.536 | 1.16 | -0.147 | 1.88 | -1.64 (inactive) | -0.582 | 0.286 | 0.303 (inactive)
C/C(=N\O)C(=O)NCCCCCNC(=O)OCc1ccccc1 | 1.93 (inactive) | -0.194 | 15.4 (active) | 2.09 (inactive) | -0.222 (inactive) | 0.501 (inactive) | -0.246 | -0.459 (inactive) | 0.0531 (inactive) | -0.588 | 1.3 | 0.895 | 0.206 | 0.476 | 0.239 | 1.09 | 0.334 (inactive) | -0.561 | 1.24 | 0.707 (inactive)
C#CCNC(/C=C/c1ccccc1)CO (stereo not given) | -0.759 (inactive) | -0.252 | -0.181 (inactive) | 0.36 (inactive) | 0.286 (inactive) | 0.0834 (inactive) | 0.168 | -0.867 (inactive) | 0.813 (inactive) | -0.548 | -0.165 | -0.239 | -0.624 | -0.295 | -0.987 | -1.02 | 0.308 (inactive) | 0.38 | -0.323 | 0.234 (inactive)
COCCCNC(=O)[C@@]1(Sc2ccc(C)cc2)CC(=O)N(Cc2cc(C(F)(F)F)cc(C(F)(F)F)c2)[C@@H]1c1ccc(CO)cc1I | 1.57 (inactive) | 0.162 | 2.3 (inactive) | 1.08 (inactive) | -0.34 (inactive) | 0.278 (inactive) | 0.411 | 2.35 (inactive) | -0.978 (inactive) | 1.75 | 0.697 | 1.34 | -0.632 | -2.24 | -2.34 | 0.0901 | 0.135 (inactive) | -0.00613 | -0.315 | 0.555 (inactive)
CCCC[C@@H]1C[C@H]1[C@@H](NC(=O)c1ccccc1)c1ccccc1C(F)(F)F | -0.94 (inactive) | 0.747 | -0.247 (inactive) | 0.803 (inactive) | -0.429 (inactive) | 0.422 (inactive) | 0.807 | 0.566 (inactive) | -1.02 (inactive) | 0.262 | -0.407 | 0.128 | -0.0379 | -1.69 | -0.947 | -1.06 | -0.895 (inactive) | -0.472 | -0.573 | 2.38 (inactive)
CCOC(=O)C[C@H]1[C@H](OC(=O)c2ccccc2-c2ccccc2)[C@@H](NC(=O)c2ccc(-c3ccccc3)cc2)c2cc(OCCCO)ccc2N1C(=O)Cc1ccc(OC)cc1 | -0.866 (inactive) | -0.147 | 17.3 (active) | 2.83 (inactive) | -0.405 (inactive) | 0.575 (inactive) | 0.111 | 0.155 (inactive) | 1.22 (inactive) | 1.21 | -0.183 | -0.367 | 0.29 | 0.0542 | -0.997 | 0.181 | -0.421 (inactive) | -0.616 | 0.103 | 0.0911 (inactive)
COc1cccc([C@H]2N[C@H](C(=O)O)CC[C@@H]2C)c1 | 0.669 (inactive) | -0.23 | 1.09 (inactive) | 0.0208 (inactive) | 0.269 (inactive) | -1.06 (inactive) | 3.05 | 0.0263 (inactive) | -0.557 (inactive) | 0.125 | 0.0912 | 2.03 | -0.175 | 0.543 | -1.36 | 1.16 | 0.75 (inactive) | -0.358 | 0.632 | -0.336 (inactive)
